# Reference: PubChem BioAssay AID493248 (Broad Institute, 2011)
# Out of some 2,300 compounds screened, about 1,400 (61%) were called active. Roughly 7% stayed inconclusive and do not appear here. The rule behind the calls is not given here. So high a share suggests a set chosen from earlier hits. Only a sample is shown. Measured potencies and affinities stand elsewhere.
# Target: FAD-linked sulfhydryl oxidase ALR (Homo sapiens) (UniProt P55789)
# Experiment: ALR-catalysed DTT oxidation blockers – biochemical, H2O2 detection, luminescence, cherry-pick, dose response (AID 493248)
# Settings: purified ALR, H2O2 HRP-luminol luminescence; at 10 µM (top of the series)
# Chain of FAD-linked sulfhydryl oxidase ALR (Homo sapiens) (P55789 whole entry, looked up): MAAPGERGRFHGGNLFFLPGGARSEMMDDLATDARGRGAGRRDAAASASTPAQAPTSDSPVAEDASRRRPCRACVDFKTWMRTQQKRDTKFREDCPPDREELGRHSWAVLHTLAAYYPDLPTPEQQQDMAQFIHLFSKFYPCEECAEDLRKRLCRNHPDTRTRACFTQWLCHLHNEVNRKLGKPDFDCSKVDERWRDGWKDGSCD
row,Structure (SMILES),"activity change, negative = inhibition [%]"
1,Cn1nnnc1SCc1ccc(C(=O)Nc2nccs2)cc1,-48.1
2,O=C1NCCCc2c1oc1ccc(O)cc21,36.1
3,Nc1nn2cc(-c3ccccc3)nc2c2ccccc12,-12.4
4,COC(=O)CNS(=O)(=O)c1ccc(Cc2ccc(S(=O)(=O)NCC(=O)OC)cc2)cc1,3.52
5,CCCc1cc(=O)[nH]c(Nc2ccc(O)cc2)n1,-100
6,Cn1cccc1C(=O)OCc1csc(-c2ccccc2)n1,0.233
7,O=C(c1ccc(Cl)s1)N1CCN(c2ccccc2)CC1,-20
8,O=C(c1cc(C2CC2)on1)N1CCN(c2ccccc2)CC1,-8.71
9,Cc1cc(C(=O)CC#N)c(C)n1CC(F)(F)F,-17.1
10,CCN1CCSc2ccc(C(=O)NCc3cccc(F)c3)cc21,16
11,COc1cccc(/C=N/NC(=O)CNC(=O)c2cccnc2)c1O,-19
12,CCCC(C(=O)O)n1c(O)c(C=C2N=c3ccccc3=N2)sc1=S (centres undefined),-50.1
13,O=C(c1ccco1)n1nc(-c2ccccc2)nc1NCc1ccco1,-41.9
14,O=[N+]([O-])c1cc2c(cc1/C=N/n1c(-c3ccccc3)n[nH]c1=S)OCO2,-34.5
15,CC(C)c1cc(C(=O)N/N=C/c2ccco2)n[nH]1,21.6
16,CC(=C\c1ccccc1)/C=C1/SC(=O)N(CCCC(=O)Nc2ccc(C(=O)O)cc2)C1=O,1.78
17,S=c1[nH]nc(Cc2ccccc2)n1-c1ccccc1,-7.81
18,CC(=O)Oc1ccc(Nc2ccccc2)cc1,-1.83
19,COc1ccc2oc3cc(C)[n+]([O-])c(-c4ccc(C)cc4)c3c2c1,-57.4
20,O=C(O)CC/C(=C\c1ccccc1[N+](=O)[O-])c1nc2ccccc2s1,-55.4
21,COc1ccc(-c2noc(CN3CCN(c4ccccc4F)CC3)n2)cc1OC,-0.443
22,C(=N\Nc1ncnc2ccccc12)/c1ccccc1,-47.4
23,O=C(O)CCCN1C(=O)/C(=C\c2ccc(-c3nc4ccccc4s3)o2)SC1=S,-22.6
24,COc1cc(/C=C2\SC(=S)N(NC(=O)c3ccc(O)cc3)C2=O)ccc1O,-100
25,COc1ccc(C(=O)N/N=C(/C)c2ccc(N3CCCCC3)cc2)cc1,-0.469
26,COc1cc(NC(=O)NCCN2CCN(c3ccccc3)CC2)cc(OC)c1OC,-25.8
27,COc1ccc(OC)c(NC(=O)CN(c2ccc(C(C)C)cc2)S(=O)(=O)c2c(C)noc2C)c1,28.2

row,Structure (SMILES),"activity change, negative = inhibition [%]"
1,COc1c(C)cccc1C(=O)Nc1ccc(CN2CCCCC2)cc1,7.1
2,COc1ccc(NC(=O)c2cccnc2N2CCCC2)cc1,19.3
3,O=C(Nc1cc([N+](=O)[O-])ccc1O)c1ccc2c(c1)C(=O)N(Cc1ccco1)C2=O,-17.4
4,CCCN1C(=O)c2ccc(C(=O)Nc3ccccc3C(=O)O)cc2C1=O,-23.6
5,COc1ccc(C)cc1NCc1ccc(OC)c(C)c1OC,-55.4
6,Cc1ccc(N2CC(=O)N(NC(=O)CN3CCN(c4ccccc4)CC3)CC2=O)cc1,-47.4
7,COc1ccc(C(=O)N/N=C/C2CC=CCC2)cc1OC (centres undefined),-39.6
8,Fc1ccc(-n2c(-c3ccc4c(c3)OCO4)n[nH]c2=S)cc1Cl,-56.2
9,CN1C(=O)C2C(c3ccc(N(C)C)cc3)=NN(Cc3ccccc3)C2C1=O (centres undefined),-0.925
10,Cc1nc2cc(N)ccc2n1-c1ccccc1,367
11,CC1=Nc2ccccc2N=C(N)C1c1ccccc1 (centres undefined),-61.3
12,Cc1cc(C(=O)NNc2ccc(F)cc2F)no1,5.89
13,COc1cc(C(=S)N(C)C)ccc1O,-5.3
14,O=Cc1ccc(O)c(O)c1,-17.2
15,Oc1ccc(/C=N/N=C/c2ccc(O)cc2)cc1,256
16,Oc1ccc(N=Cc2ccc(O)c(O)c2)cc1,102
17,CC(C)CNC(=O)C(=O)N/N=C/c1cccs1,-15.3
18,CCn1c(O)c(/C=N/n2cnnc2)sc1=S,-33
19,Cc1cccc(NCCNc2cccc(C)c2)c1,-44.1
20,C/C(=N\NC(=O)CCCNc1ccc(C)cc1)c1ccccn1,419
21,Cc1cccc(N/N=C/c2ccncc2)c1,-105
22,CC(C)C(=O)c1ccc(O)c(O)c1,-24.1
23,Cc1cccc(Nc2nc(N)nc(CCl)n2)c1C,-38.4
24,CN(C)CCC(=O)N1c2ccccc2Sc2ccc(C(F)(F)F)cc21,-13.8
25,CCNc1nc(OC)nc(N(OC)S(=O)(=O)c2ccc(C)cc2)n1,-55.8
26,CC(C)(O)C#Cc1ccc(C(=O)NC2CCCCC2)s1,-45.6
27,CCCN1C(=O)c2cc(C(=O)NC3CCCCCC3)ccc2C1O (centres undefined),-16.6

row,Structure (SMILES),"activity change, negative = inhibition [%]"
1,O=S(=O)(Cc1ccccc1)N(O)c1ccccc1,-38.7
2,O=C(CCn1cnc2ccccc21)N/N=C/c1ccc(O)cc1,-88.9
3,Cc1ccc(NC(=O)CCC(=O)N/N=C/c2ccc(O)cc2)cc1,-2.67
4,Nc1c(Cl)ncnc1N/N=C/c1cccc(O)c1,-7.72
5,O/N=C/c1cccn1-c1ccc(O)cc1,-99.2
6,O=C(C[n+]1ccccc1)N/N=C/c1ccc(O)cc1,-108
7,O=c1oc2ccccc2n1CSC1=NCCS1,-21.8
8,O=[n+]1cc(-c2cc3ccccc3o2)n([O-])c2c1CCCC2,-33.9
9,Cc1cc(Nc2ccccc2)n(CCC#N)n1,-16.4
10,CC(C)NC(=O)c1ccccc1S(=O)c1ccccc1C#N (centres undefined),-2.78
11,CN(C)c1ccc(/C(=N\O)C(F)(F)F)cc1,-20
12,O=C(O)c1ccccc1Nc1ccccc1,-21
13,Cc1ccc(Nc2c(F)c(F)c(F)c(F)c2C(=O)O)c(C)c1,-51.9
14,Cc1ccc(O)c(-c2cc(C(F)(F)C(F)F)[nH]n2)c1,3.95
15,COc1ccc([N+](=O)[O-])cc1NC1CCCCC1,-14.6
16,COc1ccc(CCC(=O)N2CCCC(Nc3ccc(OC)cc3)C2)cc1 (centres undefined),9.94
17,Cc1ccc2[nH]cc(CCNC(=O)c3cccnc3)c2c1,-59.6
18,Cn1c(=O)c2c(-c3ccccc3)n(-n3cnnc3)cc2n(C)c1=O,-14.5
19,Cc1cccc(C2CN(C)CCc3c2cc(O)c(O)c3Cl)c1 (centres undefined),-100
20,C=CCN1CCc2cc(O)c(O)cc2C(c2ccccc2)C1 (centres undefined),-91.4
21,Cn1c(=O)[nH]c(=O)c2c1[nH]c(=S)n2Cc1ccc(Cl)cc1,-38.6
22,CCCCCn1c(Br)nc2c1c(=O)n(CC(N)=O)c(=O)n2C,-20.4
23,CCN1CCN(Cc2nc3c(c(=O)n(C)c(=O)n3C)n2CC(=O)c2ccccc2)CC1,13.8
24,N#C/C(N=Nc1ccccc1O)=N\Nc1ccccc1O,22.3
25,CC(C)(C)Nc1c(-c2cccs2)nc2ccccn12,-39.4
